Measured values reported in the supplement of paper PMC12350171.
Counter-ions that a name gives are not always drawn. Unmarked numbers belong to inactive results.

Assays:
Conditions in all cases: 20 µM
[1] = system: Salmonella enterica typhimurium; assay: growth AUC normalised to DMSO control (fraction of control); higher = less growth inhibition, active = hit call of the paper
In short: (§1)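 Pathogens passaged twice anaerobically were inoculated at a starting OD578 of 0.01 into pre-reduced mGAM plates with drug at 20 μM and 1% DMSO, sealed with breathable membranes. Haemophilus parainfluenzae medium was supplemented with hemin and NAD. OD578 was read hourly for 24 h, with three biological replicates. Growth-curve AUC was computed by the trapezoidal rule up to the exponential-to-stationary transition and normalised to DMSO controls on the same plate.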

Shigella flexneri = assay: as above
In short: as §1

Vibrio cholerae = assay: as above
In short: as §1

[2] = system: Yersinia pseudotuberculosis; assay: as above
In short: as §1

P. vulgatus RND KO = assay: growth AUC normalised to DMSO control (median) (fraction of control); higher = less growth inhibition, active = hit call of the paper
In short: (§2)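 Each strain went through two overnight passages under anaerobic conditions before growth in mGAM in 96-well plates, starting at OD578 0.01, with each compound from the approved-drug library at 20 μM and 1% DMSO. Inside an anaerobic incubator, OD578 was recorded every hour for 24 h. Growth curves were cut off at entry into stationary phase, and the area under the curve was calculated by the trapezoidal rule and normalised to vehicle wells on the same plate. Reported values are medians of three biological replicates.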

P. vulgatus WT = assay: as above
In short: as §2

[3] = system: S. enterica typhimurium WT; assay: as above
In short: as §2

[4] = system: S. enterica typhimurium tolC KO; assay: as above
In short: as §2
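Wherever growth AUC normalised to DMSO control (median) is given: active when median AUC fell below 0.1.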

SMILES	growth AUC normalised to DMSO control [1]	growth AUC normalised to DMSO control (Shigella flexneri)	growth AUC normalised to DMSO control (Vibrio cholerae)	growth AUC normalised to DMSO control [2]	growth AUC normalised to DMSO control (P. vulgatus RND KO)	growth AUC normalised to DMSO control (P. vulgatus WT)	growth AUC normalised to DMSO control [3]	growth AUC normalised to DMSO control [4]
O=C1CCC(N2C(=O)c3ccccc3C2=O)C(=O)N1 (configuration not stated) [Thalidomide]	0.994	0.971	0.996	0.988	0.999	1.01	1	1
S=c1[nH]cnc2nc[nH]c12 [Mercaptopurine]	0.997	1.01	1	0.987	1.01	1	1	0.998
COc1ccc(-c2cc(=S)ss2)cc1 [Anethole-trithione]	1.02	1.05	0.91	1.19	1.02	1.04	0.985	0.91
Nc1nc2c(ncn2COCCO)c(=O)[nH]1 [Acyclovir]	1.01	1.01	1.01	0.995	1.05	1.02	1	1
Clc1ccc(CO/N=C(\Cn2ccnc2)c2ccc(Cl)cc2Cl)c(Cl)c1 [Oxiconazole nitrate]	1.02	1.04	1.05	0.983	1.01	1.04	1	0.909
CN[C@H](CC(C)C)C(=O)N[C@H]1C(=O)N[C@@H](CC(N)=O)C(=O)N[C@H]2C(=O)N[C@H]3C(=O)N[C@H](C(=O)N[C@H](C(=O)O)c4cc(O)cc(O)c4-c4cc3ccc4O)[C@H](O)c3ccc(c(Cl)c3)Oc3cc2cc(c3O[C@@H]2O[C@H](CO)[C@@H](O)[C@H](O)[C@H]2O[C@H]2C[C@](C)(N)[C@H](O)[C@H](C)O2)Oc2ccc(cc2Cl)[C@H]1O [Vancomycin hydrochloride]	0.986	0.984	1.01	0.981	0.014 (active)	0.0118 (active)	0.996	0.996
NCCc1cc[nH]n1 [Betazole hydrochloride]	0.986	0.97	0.979	0.968	0.999	1.02	1	0.999
CN(C)CCN(Cc1ccc(Cl)cc1)c1ccccn1 [Chloropyramine hydrochloride]	0.97	1.03	0.977	1.02	1.07	1.05	0.988	0.953
O=C(NC(Cc1cc(=O)[nH]c2ccccc12)C(=O)O)c1ccc(Cl)cc1 (configuration not stated) [Rebamipide]	1	1.03	1.03	0.997	1.06	1.09	0.99	0.998
COc1cnc(NS(=O)(=O)c2ccc(N)cc2)nc1 [Sulfameter]	1	0.986	1.01	1	0.992	1	0.993	0.993
CC1(C)S[C@@H]2[C@H](NC(=O)[C@H](N)c3ccc(O)cc3)C(=O)N2[C@H]1C(=O)O [Amoxicillin]	0.00744 (active)	0.0257 (active)	0.68 (active)	0.0346 (active)	0.0144 (active)	0.0118 (active)	0.00737 (active)	0.00653 (active)
C=C1/C(=C\C=C2/CCC[C@]3(C)[C@@H]([C@H](C)/C=C/[C@@H](O)C4CC4)CC[C@@H]23)C[C@@H](O)C[C@@H]1O [Calcipotriene]	0.987	0.931	0.972	0.977	0.931	0.958	1.01	0.946
O=C(O)CCCC[C@@H]1SC[C@@H]2NC(=O)N[C@@H]21 [Biotin]	0.992	0.975	1	0.946	1.01	1.03	1	1
CC/C(=C(\c1ccccc1)c1ccc(OCCN(C)C)cc1)c1ccccc1 [Tamoxifen citrate]	1.01	1.01	1	0.981	0.968	0.978	1	1.01
c1ccc(-c2ccc(C(c3ccccc3)n3ccnc3)cc2)cc1 (configuration not stated) [Bifonazole]	1.01	1.04	1	1.02	0.983	1	0.999	0.92
CCOc1ccc(NC(C)=O)cc1 [Phenacetin]	0.992	0.959	0.984	0.973	1	0.997	1	1
c1ccc2c(c1)CCCC2C1=NCCN1 (configuration not stated) [Tetrahydrozoline hydrochloride]	0.981	0.981	0.991	0.996	0.997	1	0.996	1

SMILES	growth AUC normalised to DMSO control [1]	growth AUC normalised to DMSO control (Shigella flexneri)	growth AUC normalised to DMSO control (Vibrio cholerae)	growth AUC normalised to DMSO control [2]	growth AUC normalised to DMSO control (P. vulgatus RND KO)	growth AUC normalised to DMSO control (P. vulgatus WT)	growth AUC normalised to DMSO control [3]	growth AUC normalised to DMSO control [4]
CCOC(=O)C1=C(C)NC(C)=C(C(=O)OC)C1c1cccc(Cl)c1Cl (configuration not stated) [Felodipine]	0.987	1	1	0.883	1.01	1.03	1	1
CN(C)CCOC(=O)C(c1ccccc1)C1(O)CCCC1 (configuration not stated) [Cyclopentolate hydrochloride]	1.02	1.01	1	1.02	0.98	0.993	0.999	1
CC(c1cc2ccccc2s1)N(O)C(N)=O (configuration not stated) [Zileuton]	0.987	0.986	1	0.931	1.01	0.985	1	0.993
Cc1cccc(C)c1NC(=O)C1CCCCN1C (configuration not stated) [Mepivacaine hydrochloride]	1.01	1.06	1.07	1.02	1.06	1.05	0.99	0.996
CC[C@H]1OC(=O)[C@H](C)[C@@H](O[C@H]2C[C@@](C)(OC)[C@@H](O)[C@H](C)O2)[C@H](C)[C@@H](O[C@@H]2O[C@H](C)C[C@H](N(C)C)[C@H]2O)[C@](C)(O)C[C@@H](C)[C@@H]2N[C@@H](COCCOC)O[C@H]([C@H]2C)[C@]1(C)O [Dirithromycin]	0.879 (active)	0.915	0.154 (active)	1	0.0107 (active)	0.0116 (active)	0.862	0.00235 (active)
Cc1ccccc1C(OCCN(C)C)c1ccccc1 (configuration not stated) [Orphenadrine hydrochloride]	1	1.02	1.02	0.992	1.01	0.992	0.983	0.958
CNC[C@H](O)[C@@H](O)[C@H](O)[C@H](O)CO [Meglumine]	1.02	1	1.04	0.984	1.01	1.04	1.01	1
CC(=O)c1ccc(S(=O)(=O)NC(=O)NC2CCCCC2)cc1 [Acetohexamide]	1	0.998	0.984	0.989	0.949	1	0.996	0.994
C#C[C@]1(O)CC[C@H]2[C@@H]3CCc4cc(OC)ccc4[C@H]3CC[C@@]21C [Mestranol]	0.987	1.01	1.01	1.01	0.968	0.96	0.999	0.988
CCCN(CCC)C(=O)C(CCC(=O)O)NC(=O)c1ccccc1 (configuration not stated) [Proglumide]	1.01	1.04	1.05	1.02	1.02	1.06	1	0.99
CCCCNc1cc(C(=O)O)cc(S(N)(=O)=O)c1Oc1ccccc1 [Bumetanide]	0.969	0.991	0.982	0.995	1.01	1.01	0.996	0.991
CCc1nn(CCCN2CCN(c3cccc(Cl)c3)CC2)c(=O)n1CCOc1ccccc1 [Nefazodone hydrochloride]	1	0.985	0.932	1.01	0.928	0.922	1	0.894
COc1cc(C)c(/C=C/C(C)=C/C=C/C(C)=C/C(=O)O)c(C)c1C [Acitretin]	0.995	1.02	0.985	0.99	0.944	0.956	1	0.998
C[C@@H](O)[C@H]1C(=O)N2C(C(=O)O)=C(S[C@@H]3CN[C@H](C(=O)N(C)C)C3)[C@H](C)[C@H]12 [Meropenem]	0.00502 (active)	0.0408 (active)	0.844	0.0586 (active)	0.0122 (active)	0.0155 (active)	0.00861 (active)	0.00577 (active)
NCCNCCNCCNCCN [Tetraethylenepentamine pentahydrochloride]	0.99	0.972	0.979	0.998	0.998	0.995	1.01	1
Clc1ccc(Nc2nnc(Cc3ccncc3)c3ccccc23)cc1 [Vatalanib]	1.01	1.05	1.01	1.02	0.98	0.992	1.01	0.966
CC(C)(C)c1ccc(C(O)CCCN2CCC(C(O)(c3ccccc3)c3ccccc3)CC2)cc1 (configuration not stated) [Terfenadine]	1.01	0.999	0.982	1.03	0.907	0.892	1.01	0.88
